Screening results as filed in PubChem.
LYPLA2 inh: LYPLA2 inhibitors, primary screen, counter-screen for PME1 inhibitor project, biochemical, fluorescence polarization, FP-Rh probe ABPP; recombinant LYPLA2; inhibition, % at 5.9 µM; actives 0.38% (n = 320,000);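 active = inhibition above the screen-wide mean plus 3 SD, limit set per campaign, cut at about 26% in these data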
PREPL inh: PREPL enzyme inhibitors, primary screen, biochemical, fluorescence polarization; recombinant PREPL, fluorescence polarization activity-based probe; actives 0.68% (n = 320,000); inhibition, % at 5.96 µM; AID 2751, 2010; in the data active = inhibition above about 43%
Fam108B inh: mouse Fam108B serine hydrolase inhibitors, primary screen, counter-screen for RBBP9 inhibitor project, biochemical, fluorescence polarization; inhibition, % at 9.51 µM; recombinant Fam108B, FP-Rh probe fluorescence polarization; actives 0.33% (n = 300,000);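 active = inhibition above the screen mean inhibition plus 3 SD, computed separately per campaign, cut at about 18% in these data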;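 note: inhibitors lower polarization as less probe binds the enzyme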
GSTO1 inh: inhibitors of recombinant GSTO1, primary screen, counter-screen for RBBP9 inhibitor project, biochemical, fluorescence polarization | Glutathione S-transferase omega-1 (Homo sapiens), P78417 | activity-based probe fluorescence polarization | inhibition, % at 5.96 µM | actives 1.1% (n = 300,000) | AID 1974, 2009;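 active = inhibition above the campaign mean inhibition plus 3 SD, cut at about 35% in these data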
Target sequence (P78417 whole entry, looked up): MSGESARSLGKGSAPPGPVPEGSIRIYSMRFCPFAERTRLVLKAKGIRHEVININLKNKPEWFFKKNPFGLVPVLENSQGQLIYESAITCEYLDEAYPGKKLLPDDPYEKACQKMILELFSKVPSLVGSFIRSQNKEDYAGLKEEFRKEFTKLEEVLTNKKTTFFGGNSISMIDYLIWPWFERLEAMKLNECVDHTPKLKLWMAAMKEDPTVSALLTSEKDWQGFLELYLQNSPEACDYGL
PME-1 inh: PME-1 inhibitors via competitive probe labeling, primary screen, biochemical, fluorescence polarization, FP-Rh probe, HTS; actives 0.53% (n = 320,000); inhibition, % at 5.9 µM; AID 2130, 2009; recombinant PME-1; Protein phosphatase methylesterase 1 (Homo sapiens), Q9Y570;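 active = inhibition above the campaign mean of all compounds plus 3 SD, cut at about 26% in these data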;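 note: competitive labeling of PME-1 active site by serine hydrolase directed probe; inhibitors block probe labeling so polarization falls and inhibition rises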
LYPLA1 inh: LYPLA1 inhibitors, primary screen, counter-screen for PME1 inhibitor project, biochemical, fluorescence polarization, FP-Rh probe ABPP | inhibition, % at 5.9 µM | Acyl-protein thioesterase 1 (Homo sapiens), O75608 | recombinant LYPLA1 | actives 0.16% (n = 320,000);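 active = inhibition above the mean of all tested compounds plus 3 SD, set per campaign, cut at about 14% in these data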;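 note: inhibitors block serine hydrolase probe labeling of LYPLA1 so polarization falls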
Target sequence (O75608 whole entry, looked up): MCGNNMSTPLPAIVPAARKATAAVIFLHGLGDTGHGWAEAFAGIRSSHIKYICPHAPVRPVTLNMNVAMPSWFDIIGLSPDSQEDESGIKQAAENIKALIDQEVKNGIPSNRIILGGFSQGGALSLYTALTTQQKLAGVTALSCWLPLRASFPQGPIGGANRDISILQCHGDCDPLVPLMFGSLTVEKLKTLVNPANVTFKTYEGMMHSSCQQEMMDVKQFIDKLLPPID
Numbers stand for hits; i = inactive; nt = no result shown. This is a sample that favours compounds with a hit; in the whole collection about 2% have one here.

SMILES	LYPLA2 inh	PREPL inh	Fam108B inh	GSTO1 inh	PME-1 inh	LYPLA1 inh
CCNC(=O)N(C)C[C@H]1N[C@@](CC)(C(=O)OC)[C@H]2C(=O)N(C)C(=O)[C@@H]12	nt	i	nt	nt	nt	nt
CCCCCCC1CC(CCC(=O)Nc2ccc([N+](=O)[O-])cc2)C(=O)O1 (centres undefined)	i	i	i	i	i	i
CCOC(=O)NC1(NC(C)C)Oc2ccccc2O1	i	i	i	37.1	i	i
Cc1ccc(S(=O)(=O)Oc2cccc(/C=N/Nc3ccc(C(=O)O)cc3)c2)cc1	i	i	i	i	31.0	i
Cc1cccc(C2Nc3cccc4cccc(c34)N2)c1	i	i	i	37	i	i
CCN(CC)S(=O)(=O)c1ccc(C)c(NC(=O)COC(=O)c2ccc(C)c(S(=O)(=O)N3CCOCC3)c2)c1	i	i	i	i	51	i
CC/C(=N/Nc1ccc(Cl)cc1)c1cnnc(SC)n1	i	i	i	50	i	i
O=C(CN1CCN(C(=O)C2COc3ccccc3O2)CC1)Nc1ccccc1 (centres undefined)	i	i	i	i	i	i
O=C(NC12CC3CC(CC(C3)C1)C2)N1CCN(C(=O)c2ccco2)CC1	i	i	i	i	i	i
COc1cc2cc(-c3ccc(OC)c(OC)c3C)nc(N)c2cc1OC	i	i	i	i	i	i
COCCCNC(=O)CN1C(=O)CSc2ncccc21	i	i	i	i	i	i
CC(=O)N1CCC2(CC1)C/C(=N\NC(=S)Nc1ccccc1F)c1cc(O)ccc1O2	i	i	i	i	i	i
COc1ccc(-n2nc(C(=O)NCC(=O)N3CCN(c4ccccc4)CC3)c3ccccc3c2=O)c(OC)c1	i	i	i	i	i	i
CCOC(=O)c1c(C)[nH]c(C)c1S(=O)(=O)N(C)CC(=O)Nc1cc(C)ccc1OC	i	i	i	i	26.4	i
Cc1ccc2[nH]c(O)c(N=NC(=O)c3ccc(NS(=O)(=O)c4cccs4)cc3)c2c1	i	i	i	i	52	i
Cc1ccc(C(=O)OCC(=O)Nc2cc(S(=O)(=O)N3CCOCC3)ccc2C)cc1	i	i	i	i	i	i
CCOC(=O)c1sc(Nc2nc3cc4c(cc3s2)OCO4)cc1C	i	i	i	i	60.9	i
O=C(COc1cccnc1[N+](=O)[O-])Nc1ccc2c(c1)OC(F)(F)O2	i	i	i	i	i	i
Cn1c(/C=N/Nc2nc3ccccc3[nH]2)nc2ccccc21	i	i	i	i	47.8	i
O=C(CCNC(=O)c1ccc(Br)cc1)NCC1COc2ccccc2O1 (centres undefined)	i	i	i	i	i	i
CN(C)c1ccc(C(CNC(=O)c2ccc(C#N)cc2)c2c[nH]c3ccccc23)cc1 (centres undefined)	i	65.1	i	i	i	i
[O-]c1c[n+](-c2ccc(-[n+]3cc([O-])on3)cc2)no1	i	i	i	i	i	i
C#CCOCCOCCOCCNc1nc(N2CCN(C(=O)CCCCCCCCCCNC(=O)[C@H](CCCCN)n3cc(C[C@@H](C)CC)nn3)CC2)nc(N2CCN(C(=O)CCCCCCCCCCNC(=O)[C@H](CCCCN)n3cc(C[C@@H](C)CC)nn3)CC2)n1	i	46	i	i	i	i
Cc1cc(=O)oc2cc(OCC(=O)Nc3ccc(CN4CCOCC4)cc3)ccc12	i	i	i	i	i	i
Cc1ccccc1OCCC(=O)OCC(=O)Nc1c(C)nn(-c2ccccc2)c1C	i	i	i	i	i	i
SMILES	LYPLA2 inh	PREPL inh	Fam108B inh	GSTO1 inh	PME-1 inh	LYPLA1 inh
Cc1ccc(S(=O)(=O)N(C(=O)c2ccco2)c2cc3sc(=O)oc3c3ccccc23)cc1	i	i	i	66.1	i	i
Cc1cc(C)nc(Nc2ccc(N3CCCC3)cc2)n1	i	44	i	i	i	i
CCCOP(=O)(c1ccc(N(C)C)cc1)C(O)c1ccc(N(C)C)cc1 (centres undefined)	i	i	i	i	i	i
O=c1nc(/C=C/c2cc([N+](=O)[O-])ccc2Cl)cc(C(F)(F)F)[nH]1	i	i	i	i	27.2	i
O=C(Nc1ccnn1C1CCN(Cc2ccccc2OC(F)F)CC1)c1cccnc1	i	i	i	i	i	i
Cc1ccc(OCC(=O)N/N=C/c2cc([N+](=O)[O-])ccc2N2CCCCC2)cc1	i	i	i	i	i	i
CCN(CC)S(=O)(=O)c1ccc(Cl)c(NC(=O)COC(=O)C2CCCCC2)c1	i	i	nt	nt	i	i
Cc1cc2ccccn2c1C(=O)c1ccc([N+](=O)[O-])o1	i	i	i	86	i	i
CC/C(=N/Nc1cccc(C)c1)c1cnnc(SC)n1	i	i	i	50	i	i
COc1ccc(C(=O)NCN2CCN(c3ccccc3)CC2)cc1OC	i	i	nt	nt	i	i
CCC1CN(C(=O)N2CCC(C(=O)NCCc3ccc(OC)cc3OC)CC2)c2ccccc2O1 (centres undefined)	i	i	i	i	i	i
C/C=C/C=C/C(=O)N1CC[C@]23c4ccccc4N[C@H]4N(C)c5cccc6c5[C@]42CCN([C@H]6C2OC2(C)C)[C@H]13 (some centres undefined)	i	i	i	37	i	i
Cc1cc([N+](=O)[O-])cc2c1NC(=O)C2(O)N1CCCC(C)C1 (centres undefined)	i	i	i	37	i	i
CCc1nnc(NC(=O)c2sc3nc4c(cc3c2N)CCCCC4)s1	i	i	i	i	28.3	i
CCOc1ccc(NC(=O)C/C(C)=N/NC(=O)COc2ccc(Br)cc2C)cc1	i	i	i	i	i	i
CC(C)(C)OC(=O)C[C@H]1C/C=C\C[C@@H](CC(=O)N(CCO)Cc2ccccc2)C(=O)N[C@H](Cc2c[nH]c3ccccc23)COC1=O	nt	i	nt	nt	nt	nt
O=C(CNc1ccc2ccccc2c1)N/N=C/c1ccc(OC(=O)/C=C/c2ccco2)cc1	i	i	i	i	30.2	i
CN(C)S(=O)(=O)c1cccc(NC(=O)c2cc([N+](=O)[O-])ccc2N2CCCCC2)c1	i	i	nt	nt	46	i
CC(=O)n1cc(N(C(=O)CCl)c2ccc([N+](=O)[O-])cc2)c2ccccc21	i	i	i	75.4	i	i
C#CCSc1nnc(-c2sc(-c3ccccc3)nc2C)n1C	i	i	i	73.8	i	i
Cc1nnsc1C(=O)NC1CCCc2c1cnn2-c1ccc(C(C)(C)C)cc1 (centres undefined)	i	i	i	35	i	i
CC(=O)N1CCN(c2ccc(NCc3cccs3)cc2)CC1	i	i	i	i	i	i
NC(=O)COC(=O)C1c2ccccc2Oc2ccccc21	i	i	i	i	i	i
O=[N+]([O-])c1cc(O)c2ncccc2c1	i	i	i	36.7	i	i
COc1ccc(CCNC(=O)COC(=O)c2cc(S(=O)(=O)N3CCOCC3)ccc2C)cc1OC	nt	i	nt	nt	nt	nt
Cc1nn(-c2ccccc2)c(Cl)c1CN(C(=O)CCl)c1cccc2ccccc12	i	i	i	89	i	i
CCCCn1c(NC(=O)c2ccc(F)cc2)c(C#N)c2nc3ccccc3nc21	61	i	56	67	i	60
